Screens as filed in PubChem BioAssay.
Wee1 stabilizer: human Wee1 degradation inhibition, primary screen; reporter increase, % at 5 µM; 220,000 tested, 1.2% active; HeLa Luc-Wee1K328M stability, luciferase luminescence; 100% = proteasome inhibitor MG132 effect;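 active = activation above the mean of all tested compounds plus 3 SD, set per screening run, cut at about 8.8% in these data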;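 note: cells exposed to compound for 20 h before luminescence read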
Target sequence (P30291 whole entry K328M): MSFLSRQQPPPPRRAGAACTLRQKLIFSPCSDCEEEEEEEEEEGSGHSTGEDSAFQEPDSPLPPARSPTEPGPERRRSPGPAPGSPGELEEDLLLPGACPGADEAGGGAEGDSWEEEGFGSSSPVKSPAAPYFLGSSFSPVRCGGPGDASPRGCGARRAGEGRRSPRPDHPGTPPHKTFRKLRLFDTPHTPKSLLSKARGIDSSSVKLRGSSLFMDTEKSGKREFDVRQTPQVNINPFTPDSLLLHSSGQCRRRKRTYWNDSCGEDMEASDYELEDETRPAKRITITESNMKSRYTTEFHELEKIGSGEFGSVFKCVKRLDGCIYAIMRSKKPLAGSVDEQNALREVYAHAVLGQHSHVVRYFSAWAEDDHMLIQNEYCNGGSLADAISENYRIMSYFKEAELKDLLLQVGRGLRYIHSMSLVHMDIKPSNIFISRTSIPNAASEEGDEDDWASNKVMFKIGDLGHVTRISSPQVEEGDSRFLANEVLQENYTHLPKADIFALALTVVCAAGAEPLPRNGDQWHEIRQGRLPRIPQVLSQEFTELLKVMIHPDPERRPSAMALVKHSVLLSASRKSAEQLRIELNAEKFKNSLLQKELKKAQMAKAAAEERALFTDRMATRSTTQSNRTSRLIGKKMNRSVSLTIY
Hsp70 activator: switches on Hsp70 transcription; HeLa Hsp70 promoter luciferase reporter, luminescence; scaled: vehicle 0, proteasome-inhibitor control 100%; activation, % at 10 µM; 200,000 tested, 0.04% active; AID 1203;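 active = activation above the mean across all tested compounds plus 3 SD, cutoff set per campaign, cut at about 5.5% in these data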
Redox H2O2 prof: compounds producing H2O2 with reducing agent – biochemical, NIH compound library profiling, artefact control for MLSCN library redox annotation, primary screen; DTT-dependent redox cycling H2O2, phenol red/HRP absorbance; 100% = 100 µM peroxide control, 0% = buffer; 200,000 tested, 0.03% active; activation, % at 10 µM;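 active = activation of at least 50% relative to the plate's high and low controls in the primary single-dose screen; inactive = activation below 50%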;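 note: compound incubated with DTT at 0.8 mM final as the reducing agent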
HSV augment: HSV replication enhancement; HSV replication augmentation in cells, fold increase; maximum fold increase; 220,000 tested, 0.005% active; in the data active = maximum fold increase above about 1.5; inconclusive = no clear call, values can overlap the other calls; tested in PC3 cells
p97 inhibitor: blocks human p97 ATPase activity. P55072. recombinant p97 ATPase, Kinase-Glo ATP luminescence, 3 h. inhibition, % at 8 µM. 220,000 tested, 0.42% active. AID 1481; in the data active = inhibition above about 15%
Wee1 degr conf: confirmation of human Wee1 degradation inhibitors; shares compounds with Wee1 stabilizer; HeLa Luc-Wee1K328M degradation, luminescence; vehicle 0%, proteasome-blocked wells 100%; activation, % at 5 µM; 1,100 tested, 4% active; AID 1410; in the data active = activation above about 8.9%
Large screens that a line does not name were inactive (follow-up assays come after a bar, where shown). Hits are enriched below; roughly 1.6% of the tested compounds scored in any of these assays.

Cc1cc(N)n(-c2ccc(S(=O)(=O)N3CCOCC3)cc2[N+](=O)[O-])n1	none (no result: Hsp70 activator, Redox H2O2 prof)
CN(C(=O)c1ccccc1)c1nc2ccccc2s1	Wee1 stabilizer 13.3 | Wee1 degr conf inactive
CCn1cc(C(=O)OCC(=O)N2C(C)CCCC2C)c(=O)c2ccc(C)nc21 (configuration not stated)	Wee1 stabilizer 11 | Wee1 degr conf inactive
COc1cccc2cc(-c3cn4ccc(C)cc4n3)c(=O)oc12	Wee1 stabilizer 14 | Wee1 degr conf inactive
COC(=O)C(NC(C)=O)(Nc1ccccc1)C(=O)OC	none
Cn1c(SCC(=O)c2ccccc2)nnc1-c1cnccn1	Wee1 stabilizer 13 | Wee1 degr conf inactive
CCNC(=S)N1CCN(CC(=O)Nc2ccc(OC)cc2)CC1	Wee1 stabilizer 12 | Wee1 degr conf inactive
COc1ccc(C(=O)NCCCn2ccnc2)cc1[N+](=O)[O-]	Wee1 stabilizer 18 (no result: Hsp70 activator, Redox H2O2 prof) | Wee1 degr conf inactive
O=C(CSc1nnc(Cc2ccccc2)n1-c1ccccc1)NNC(=O)Cc1ccccc1	Wee1 stabilizer 16.9 | Wee1 degr conf inactive
Cc1cccc(NC(=O)c2cnc3sccn3c2=O)c1	Wee1 stabilizer 24 (no result: HSV augment) | Wee1 degr conf inactive
O=C(Nc1ccccc1F)Nc1cccc2ccc(O)cc12	none (no result: Hsp70 activator, Redox H2O2 prof)
O=C(CCn1c(=O)oc2ccccc21)NCCN1CCc2ccccc2C1	none
O=[N+]([O-])c1ccc(COc2cccc(CNc3ccc(F)cc3)c2)cc1	Wee1 stabilizer 14.6 | Wee1 degr conf inactive
N#Cc1cnn(-c2ccc(F)cc2)c1N	none (no result: Hsp70 activator, Redox H2O2 prof)
O=C(CC1C(=O)NCCN1Cc1ccc(-c2ccccc2)cc1)NCCCn1ccnc1 (configuration not stated)	none (no result: Hsp70 activator, Redox H2O2 prof)
CNCC(O)COc1cccc(OC)c1 (configuration not stated)	Wee1 stabilizer 11 | Wee1 degr conf inactive
Cc1ccc(S(=O)(=O)C2(C(=O)Nc3ccc(Br)cc3)CC2)cc1	Wee1 stabilizer 14 | Wee1 degr conf inactive
O=C(N=C1SCC(=O)N1c1ccccc1Cl)c1ccco1	Wee1 stabilizer 13.9 | Wee1 degr conf inactive
CCCC(C)C(=O)OCC(=O)NCc1ccc(OC)c(OC)c1 (configuration not stated)	Wee1 stabilizer 14 | Wee1 degr conf inactive
Clc1cccc(Cl)c1-c1nnc2cccc(Cl)n12	Wee1 stabilizer 12 | Wee1 degr conf inactive
COC/C=C/C1=CC2=CC(=O)C(C)(OC(=O)c3cnc4ccccc4n3)C(=O)C2=CN1C1CC1 (configuration not stated)	none (no result: Wee1 stabilizer, Hsp70 activator, Redox H2O2 prof, p97 inhibitor)
Cc1ccc(NC(=O)c2cccc(F)c2)cc1S(=O)(=O)N1CCCCCC1	Wee1 stabilizer 14 | Wee1 degr conf inactive
O=C(Nc1nnc(-c2ccccn2)o1)c1cccc(Cl)c1	none
Cn1c(C(=O)Nc2ccc3c(c2)OCCO3)cc2sccc21	Wee1 stabilizer 16 | Wee1 degr conf inactive
C=CCOc1ccc(CNC(C)(C)CO)cc1OC	none
O=c1c2ccccc2nc2c3ccccc3c(NCCO)nn12	none
O=C(Nc1ncn[nH]1)c1ccc(Cl)c(S(=O)(=O)Nc2ccc(Cl)cc2)c1	none
CCOc1ccc(Cn2ccnc2)cc1[N+](=O)[O-]	Wee1 stabilizer 16 | Wee1 degr conf inactive
O=C(CCn1c(=O)oc2ccccc21)NCCC1=CCCCC1	Wee1 stabilizer 17 (no result: Hsp70 activator, Redox H2O2 prof) | Wee1 degr conf inactive
Cn1c(=NC(=O)C(C)(C)C)sc2cccc(F)c21	none (no result: Hsp70 activator, Redox H2O2 prof)
O=C(Nc1ccc2c(c1)OCCO2)c1cc2sccc2n1Cc1ccccc1	none
C#CCN(CC=C)C(=O)CCc1nnc(COc2ccccc2)o1	Wee1 stabilizer 16 | Wee1 degr conf inactive
O=C(OCC1OC(n2cnc3c(N(C(=O)c4ccccc4)C(=O)c4ccccc4)ncnc32)C(O)C1F)c1ccccc1 (configuration not stated)	Wee1 stabilizer 11 | Wee1 degr conf inactive
CC(C)c1nnc(NC(=O)COc2ccccc2[N+](=O)[O-])s1	Wee1 stabilizer 22.5 (no result: Hsp70 activator, Redox H2O2 prof) | Wee1 degr conf inactive
Cc1[nH]c(C)c2c(=O)n(Cc3ccc(Cl)cc3)ncc12	none (no result: Hsp70 activator, Redox H2O2 prof)
COc1cc(C(=O)OCC(=O)N(C)C)cc(NC(=O)c2ccco2)c1OC	none
Cc1ccc(-c2cc(C(F)(F)F)c(C#N)c(=O)[nH]2)cc1	none
O=C(N/N=C/c1ccc[nH]1)c1ccc(Cl)cc1	none
COc1ccccc1NC(=O)N1CCc2[nH]c3ccc(F)cc3c2C1	none
COc1cccc(C(c2sc3nc(C)nn3c2O)N2CCN(c3ccccc3F)CC2)c1 (configuration not stated)	none
CC(=O)c1ccc(NC(=O)C2CC(c3ccc(F)cc3)=NO2)cc1 (configuration not stated)	none
CCOC(=O)C(C(C)=O)C(c1ccc(OC)cc1)C(C(C)=O)C(=O)OCC (configuration not stated)	none
CCOC(=O)CC(=O)CSc1nc(-c2cccnc2)ccc1C#N	none
Fc1cccc(/C=N/Nc2nc3ccccc3[nH]2)c1	Wee1 stabilizer 11 | Wee1 degr conf inactive
CC1(C)CC(=O)C(C(c2ccncc2)C2C(=O)CC(C)(C)CC2=O)C(=O)C1	Wee1 stabilizer 13.4 | Wee1 degr conf inactive
Cc1ccc(-n2ncc(C#N)c2N)cc1	Wee1 stabilizer 11.2 (no result: Hsp70 activator, Redox H2O2 prof) | Wee1 degr conf inactive
O=C(NCc1ccc2c(c1)OCO2)c1cc([N+](=O)[O-])ccc1N1CCCCC1	none
CC(C)N(Cc1ccccc1)C(=O)CSc1nccn1C	Wee1 stabilizer 12 | Wee1 degr conf inactive
CS(=O)(=O)N(Cc1ccc(C(=O)NCCSCc2ccco2)cc1)c1ccccc1	none
COCCSc1nnc(NC(=O)c2ccc(NC(C)=O)cc2)s1	Wee1 stabilizer 13.6 | Wee1 degr conf inactive
Cc1ccc(C(=O)NC2=NCCS2)cc1	Wee1 stabilizer 16 (no result: Hsp70 activator, Redox H2O2 prof) | Wee1 degr conf inactive
CS(=O)(=O)Nc1ccccc1C(=O)N1CCOCC1	none
Cc1cc(C)n(C(=O)c2ccc(C)c(S(=O)(=O)N3CCCCC3)c2)n1	Wee1 stabilizer 24 | Wee1 degr conf inactive
Nc1nc(CSC(=S)N2CCCCC2)nc(Nc2ccccc2)n1	none
CCC(C)(C)NC(=O)C(c1ccncc1)N(C(=O)Cn1nnc2ccccc21)c1cc2c(cc1C(C)=O)OCO2 (configuration not stated)	Wee1 stabilizer 14 | Wee1 degr conf inactive
CCOC(=O)c1ccc2ncc(-c3ccccc3)nc2c1	Wee1 stabilizer 18 | Wee1 degr conf inactive
Cc1ccc(C)c(C(=O)NC(C)CCc2ccccc2)c1 (configuration not stated)	Wee1 stabilizer 16 (no result: HSV augment) | Wee1 degr conf inactive
Cc1cc(C)n(C2CC(=O)N(c3ccc(C)c(Cl)c3)C2=O)n1 (configuration not stated)	none (no result: Hsp70 activator, Redox H2O2 prof)
Cc1cc(C)c(C)c(S(=O)(=O)N2CCC(C(=O)OCC(=O)N3c4ccccc4NC(=O)C3(C)C)CC2)c1C	none
CCOc1ccc(C(=O)C(CCC(CN(C)C)C(=O)c2ccc(OCC)cc2)CN(C)C)cc1 (configuration not stated)	none
CCOc1cc(NC(=S)NCCCN2CCOCC2)c(OCC)cc1NC(=O)c1ccccc1	none
CN(C)N1C(=O)CC(N2CCCC2)C1=O (configuration not stated)	none
CC(C)Cn1c(-c2ccc(C#N)cc2)nc2c1c(=O)[nH]c(=O)n2CC(C)C	Wee1 stabilizer 36 | Wee1 degr conf inactive
CCN1CC(CNCc2cn(-c3ccc(OC)cc3)nc2-c2ccccc2Cl)CC1=O (configuration not stated)	Wee1 stabilizer 23.8 | Wee1 degr conf inactive
